Screening results deposited in PubChem by National Center for Advancing Translational Sciences (NCATS).
Compounds with a hit are over-represented: about 2.3% of the library has one in this group of screens.
Giardia kill = kills Giardia lamblia | hit rate 0.15% among 340,000 | Giardia lamblia trophozoite viability | activity change, % at 7.66 µM, hits read low; in the data active = activity change below about -80%; inconclusive = between about -30% and that limit;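 note: parasites exposed to compound for two days anaerobically before the ATP read; % is set by controls: 0 for no effect and ±100 for the full control effect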
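Trophozoites 100 cells/well + cpd; 48 hrs, 37 deg C, anaerobic. ATPLite 1-Step added, 15-30 min RT, luminescence read (ATP-based viability).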
Nrf2 activator = Nrf2 pathway activation; AREc32 ARE-luciferase reporter (MCF7-derived line), luminescence, 24 h; Potency, µM (top dose mostly 46.1 µM), inactives show at the top dose activation, most hits filed as activators; hit rate 0.31% among 410,000; AID 624171; note: potency is the fitted concentration of half-maximal effect; % of control where 0% means no effect; nearly all actives have a fitted effect of over 65% in size
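Luminescent ARE reporter assay in AREc32_Fluc cells: overnight plating at 37 deg C, 24 hr compound incubation, Steady-Glo added, 30 min RT before reading.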
Nrf2 block = Nrf2 pathway inhibition | AID 504444 | Potency, µM (titrated, usually from 46 µM), without a hit: at the highest dose activity change, negative = inhibition, hits mostly inhibitors | hit rate 2.1% among 360,000 | A549 ARE-Fluc reporter, luciferase luminescence, 18-24 h; note: potency is the fitted concentration of half-maximal effect; % is set by controls: 0 for no effect and ±100 for the full control effect; nearly all actives have a fitted effect of over 60% in size
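A549 ARE_Fluc cells, 5000/well, 5% FBS OPTI-MEM; compounds in dose-response, 18-24 h at 37 °C/5% CO2; CellTiter-Fluor viability read (Ex 405/Em 525), then BugLite luciferase luminescence = Nrf2 activity.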
Anesthetic bind = binds horse apoferritin like a general anesthetic; apoferritin/1-aminoanthracene competitive binding, fluorescence; Potency, µM (top dose mostly 77.5 µM), inactives show top-dose activity change, negative = displacement, most hits filed as inhibitors; P02791; hit rate 0.074% among 350,000; note: potency is the fitted concentration of half-maximal effect; % is set by controls: 0 for no effect and ±100 for the full control effect; nearly all actives have a fitted effect of over 20% in size
Target sequence (P02791 2-175 limits assumed): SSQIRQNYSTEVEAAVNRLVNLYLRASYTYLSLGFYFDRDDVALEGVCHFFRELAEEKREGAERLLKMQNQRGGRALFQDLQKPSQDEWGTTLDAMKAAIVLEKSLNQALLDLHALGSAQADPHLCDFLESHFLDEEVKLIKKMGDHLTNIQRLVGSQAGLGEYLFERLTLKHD
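Horse-spleen apoferritin (10 uM) was mixed with 50% saturated 1-aminoanthracene in PBS, exposed to compounds for 10 min at room temperature, and read for fluorescence (ex 380 nm, em 535 nm). Competitive displacement was fitted with a four-parameter Hill equation.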
A549 tox = kills or reduces viability of A549 cells in Nrf2 counter-screen. A549 ARE-Fluc cells, CellTiter-Fluor viability, 18-24 h. Potency, µM (top dose mostly 46 µM), for inactives: at the top dose activity change, negative = cytotoxicity, hits mostly inhibitors. hit rate 0.16% among 390,000; note: potency is the fitted concentration of half-maximal effect; % is set by controls: 0 for no effect and ±100 for the full control effect
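Cytotoxicity counterscreen: CellTiter-Fluor fluorescence was measured in A549 ARE_Fluc cells after 18-24 h of compound exposure in a concentration series. The subsequent BugLite luminescent read reports ARE-luciferase activity.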
mIDH1 inhibitor = human IDH1 R132H inhibition | O75874 | IDH1-R132H enzyme, NADPH consumption, diaphorase/resazurin fluorescence | Potency, µM (top dose mostly 76.6 µM), for the others: at the highest dose activity change, negative = inhibition, actives largely listed as inhibitors | hit rate 0.093% among 390,000 | AID 602179; note: potency is the fitted concentration of half-maximal effect; % is set by controls: 0 for no effect and ±100 for the full control effect; nearly all actives have a fitted effect of over 65% in size
Target sequence (O75874 whole entry R132H, stated change not applied): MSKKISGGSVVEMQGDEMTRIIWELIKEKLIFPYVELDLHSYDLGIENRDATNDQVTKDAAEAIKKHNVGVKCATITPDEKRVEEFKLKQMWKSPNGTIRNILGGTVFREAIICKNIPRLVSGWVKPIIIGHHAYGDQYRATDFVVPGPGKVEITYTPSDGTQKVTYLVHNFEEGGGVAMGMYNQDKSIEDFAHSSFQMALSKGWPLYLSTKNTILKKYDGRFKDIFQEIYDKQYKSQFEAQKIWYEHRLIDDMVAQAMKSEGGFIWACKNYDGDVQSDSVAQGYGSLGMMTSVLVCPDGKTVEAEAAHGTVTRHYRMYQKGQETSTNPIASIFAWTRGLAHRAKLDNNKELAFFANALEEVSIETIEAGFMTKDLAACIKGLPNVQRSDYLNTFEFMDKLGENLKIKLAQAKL
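IDH1-R132H (0.5 ug/mL dispensed) in pH 7.5 Tris buffer was preincubated 30 min with compound, then given a substrate mix of 0.016 mM NADPH and 2 mM alpha-KG for 80 min at room temperature; remaining NADPH was read by diaphorase/resazurin fluorescence.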
Starred values were filed as active, the others as inactive; i = inactive; ? = inconclusive; nt = no result given; ! = not confirmed by another sample. Unless noted, calls come from the whole dose curve; as a rule, active = well fitted curve in the direction sought with a large enough effect; inconclusive = small, poorly fitted or top-dose-only effect, or another doubt; inactive = no such curve, though single readings can be large; an effect the other way counts as inactive or inconclusive.

SMILES	Giardia kill	Nrf2 activator	Nrf2 block	Anesthetic bind	A549 tox	mIDH1 inhibitor
CC(C)C[C@H]1C(=O)N2CCCC2[C@]2(O)O[C@](NC(=O)[C@@H]3C=C4c5cccc6[nH]c(Br)c(c56)C[C@H]4N(C)C3)(C(C)C)C(=O)N12 (some centres not stated)	nt	nt	nt	-20%	nt	nt
Cc1c(NS(=O)(=O)c2ccccc2)ccc([N+](=O)[O-])c1Cl	6	4%	15µM*	nt	?	-6%
O=c1c2ccccc2nc(/C=C/c2ccccc2)n1-c1ccc(O)cc1	-7	17%	-2%	-8%	-19%	2%
N#Cc1cccc(NC(=O)CSc2nc3c(cc2C#N)N2CCC3CC2)c1	nt	3%	?	54%	5%	14%
Cc1ccc2nc3sc(=O)sc3nc2c1	nt	nt	nt	-4%	nt	nt
C/C(=N\NC(N)=S)C12CC3CC(CC(C3)C1)C2	7	3%	29%	8.9µM*	?	2%
CC(C)[C@H](NC(=O)[C@H](CC(=O)O)NC(=O)[C@H](Cc1ccccc1)NC(=O)[C@@H](C)NC(=O)[C@@H](N)Cc1ccc(O)cc1)C(=O)N[C@H](C(=O)NCC(N)=O)C(C)C	nt	nt	nt	2%	nt	nt
Cn1cnc([N+](=O)[O-])c1Sc1ccc([N+](=O)[O-])cc1	-20	18%	9.2µM*	-24%	?	3%
CC(C)=CCC[C@](C)(O)C1CC[C@]2(C)[C@@H]1CC[C@@H]1[C@@]3(C)CCC(=O)C(C)(C)[C@@H]3CC[C@]12C (some centres not stated)	nt	nt	nt	39%	nt	nt
C[C@H](NC(=O)[C@@H](N)Cc1ccc(O)cc1)C(=O)N[C@@H](Cc1ccccc1)C(=O)N[C@@H](Cc1ccccc1)C(N)=O	nt	nt	nt	5%	nt	nt
O=C(N/N=C/c1cc(Br)c(Br)s1)c1ccncc1	1	0%	18µM*	-13%	-11%	4%
Fc1ccc(CCNCc2ccc(Cl)c(Cl)c2)cc1	30	0%	12µM*	-19%	?	-2%
CCC(=NCc1ccc2c(c1)OCO2)c1c(O)n(C2CCCCC2)c(=O)[nH]c1=O	9	1%	12µM*	-9%	nt	2%
CC(=O)O[C@@H]1[C@@H](O)C2OC3C=C(C)C(=O)[C@@H](O)[C@]3(CO)C1(C)C21CO1 (some centres not stated)	nt	nt	nt	4%	nt	nt
Cc1ccc(C[N+](C)(C)C)o1	nt	nt	nt	5%	nt	nt
COc1ccc(-n2c(/C=C3\C(=O)Nc4ccccc43)nc3ccccc3c2=O)cc1	9	0%	-27%	-7%	?	10%
CCN1C[C@@]2(COC)CCC(OC)[C@]34C5C[C@]6(O)[C@@H](OC)C[C@](OC(C)=O)(C([C@H](OC)C23)[C@H]14)C5[C@H]6OC(=O)c1ccc(OC)cc1 (some centres not stated)	nt	nt	nt	-8%	nt	nt
O=C1c2ccccc2-c2cc3ccccc3cc21	-22	3.2µM*	?	nt	-2%	5%
COC(=O)C1=C(c2ccccc2OCc2ccccc2)C[C@@H]2CC[C@H]1N2C(=O)NCc1ccccc1	-18	2%	?	nt	3%	9%
COc1cc(OC)c(/C=C2\C(=O)Nc3ccccc32)c(OC)c1	6	12%	?	nt	-19%	-5%
COC(=O)C1=C(c2ccc(-c3ccccc3)c(F)c2)C[C@@H]2CC[C@H]1N2C(=O)NCCOc1ccccc1Cl	-10	0%	16µM*	nt	-20%	4%
CC1CN(c2ccccc2)NC1=O (configuration not stated)	-6	3%	-10%	-9%	7%	26%
COc1cc2c(cc1OC)-c1c(OC)c(OC)c(OC)c3ccnc(c13)C2=O	-83*	-1%	16%	0%	?	?
CC(C)COP(=O)(OCC(C)C)C(Nc1ccccc1)c1ccccc1 (configuration not stated)	-4	4%	?	6%	-3%	4%
CC([C@H](O)c1ccccc1)N(C)C (some centres not stated)	nt	nt	nt	-3%	nt	nt
SMILES	Giardia kill	Nrf2 activator	Nrf2 block	Anesthetic bind	A549 tox	mIDH1 inhibitor
CN(C)C(=S)SSC(=S)N(C)C	-85*	-3%	7%	4%	-4%	30%
COC(=O)C1=C(c2ccccc2OCc2ccccc2)C[C@@H]2CC[C@H]1N2C(=O)NCc1ccc(Br)cc1	-12	-1%	21µM*	nt	-17%	-24%
CC(C)C[C@H]1C(=O)N2CCC[C@H]2[C@]2(O)O[C@](NC(=O)C3C=C4c5cccc6[nH]c(Br)c(c56)C[C@H]4N(C)C3)(C(C)C)C(=O)N12 (some centres not stated)	-10	8%	18µM*	nt	?	0%
NCCCC[C@H](NC(=O)[C@H](Cc1ccccc1)NC(=O)[C@H](CCCN=C(N)N)NC(=O)[C@@H](N)Cc1ccc(O)cc1)C(N)=O	nt	nt	nt	3%	nt	nt
CC1CC(C)C(=O)[C@H](C(O)CC2CC(=O)NC(=O)C2)C1 (some centres not stated)	nt	nt	nt	-7%	nt	nt
C=CCn1c(O)c(C(C)=NCc2ccc3c(c2)OCO3)c(=O)[nH]c1=O	-10	3%	21µM*	-12%	3%	2%
C[C@@H]1O[C@@H](O[C@H]2C[C@@H](O)[C@]3(CO)[C@H]4[C@H](O)C[C@]5(C)[C@@H](C6=CC(=O)OC6)CC[C@]5(O)[C@@H]4CC[C@]3(O)C2)[C@H](O)[C@H](O)[C@H]1O	-14	-3%	0.0058µM*	6%	?	-5%
CCCCn1cc[n+](C)c1	nt	nt	nt	0%	nt	nt
NC(=O)c1cccn(Cc2ccc(C(F)(F)F)cc2)c1=O	-3	3%	16µM*	-8%	-3%	4%
CC(c1ccccc1)[n+]1ccccc1 (configuration not stated)	-14	-1%	18µM*	nt	-3%	-15%
Nc1c(C(=O)OCc2ccccc2)c2nc3ccccc3nc2n1Cc1cccs1	8	9%	23µM*	60%	?	3%
N#Cc1cc2c(nc1SCC(=O)Nc1cccc(C(F)(F)F)c1)C1CCN2CC1	nt	2%	21µM*	?	-14%	-1%
CC(=O)OCC12CC(OC(=O)CC(C)C)C(C)=CC1OC1C(O)C(OC(C)=O)C2(C)C12CO2 (configuration not stated)	?	-2%	0.021µM*	nt	nt	4%
CCCC[C@@H](C)[C@@H](OC(=O)C[C@@H](CC(=O)O)C(=O)O)[C@H](C[C@@H](C)C[C@H](O)CCCC[C@@H](O)C[C@H](O)[C@H](C)N)OC(=O)C[C@H](CC(=O)O)C(=O)O	nt	nt	nt	-1%	nt	nt
COc1ccc(C(=O)Nc2ccc(S(=O)(=O)N(Cc3ccccc3)c3ccccc3)cc2)cc1	nt	1%	7.3µM*	2%	-1%	-3%
